Assay results reported in PubChem BioAssay (Tox21).
Inconclusive results are not listed. Where a call stands in place of a potency, no number is given. Activity calls are given as the source filed them. Calls follow the shape of the dose curve; as a rule, active = well fitted activation curve with a large enough effect in the repeat runs; inconclusive = weak or mixed curves; inactive = no such curve, though single readings can be large or run the other way.

Molecular target: Nuclear receptor subfamily 1 group I member 3 (Homo sapiens) (UniProt Q14994)
Sequence (Q14994 whole entry, looked up): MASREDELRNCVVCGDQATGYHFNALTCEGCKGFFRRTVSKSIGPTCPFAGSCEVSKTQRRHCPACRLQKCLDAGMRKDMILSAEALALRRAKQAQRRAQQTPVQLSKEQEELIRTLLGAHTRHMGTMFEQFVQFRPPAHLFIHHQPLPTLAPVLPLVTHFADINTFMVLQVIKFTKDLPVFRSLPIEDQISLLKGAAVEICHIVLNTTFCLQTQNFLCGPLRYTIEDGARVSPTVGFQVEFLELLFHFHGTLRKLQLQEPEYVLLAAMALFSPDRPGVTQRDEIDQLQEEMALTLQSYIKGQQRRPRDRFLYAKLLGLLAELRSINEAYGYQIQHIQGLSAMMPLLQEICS
Assay: qHTS assay to identify small molecule agonists of the constitutive androstane receptor (CAR) signaling pathway (AID 1224839); also: nearly all actives have a fitted effect of over 15% in size;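 as to activation: HepG2 cells stably carrying human CAR and a CYP2B6 luciferase reporter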
Details: HepG2 hCAR CYP2B6-luciferase, agonist mode, 24 h; series mostly up to 92.4 µM
From the text: National Center for Advancing Translational Sciences [NCATS] NIH Chemical Genomics Center [NCGC] U.S. Environmental Protection Agency [EPA] National Institutes of Environmental Health Sciences [NIEHS] National Toxicology Program [NTP] Assay overview: The constitutive androstane receptor (CAR) is a nuclear receptor which regulates multiple drug metabolizing enzymes (DMEs) and transporters. Activating CAR will generally increase the transcription and subsequent translation of CYP2B6 and CYP3A4. These two DMEs represent about 50% of the drug metabolizing potential in the body. […] Recently, there have also been studies performed indicating CARs role in energy metabolism and cancer therapy. Therefore, inducing CARs activity could have a potential effect on diabetes and cancer. Identifying environmental toxins and compounds which modulate CAR, through the use of the Tox21 10K compound collection, will be an important step in determining the toxicity and potential therapeutic effects these factors will have on the human body.
Assay Protocol Summary: A double-stable (hCAR and CYP2B6-2.2kb) transfected cell line, derived from human hepatoma (HepG2) cells, was utilized for the duration of the quantitative high-throughput screens. The HepG2-CYP2B6-hCAR cells suspended in DMEM culture medium supplemented with 10% FBS, 5 ug/mL blasticidin, 0.5 mg/mL geneticin, 100 U/mL penicillin and 100 ug/mL streptomycin were dispensed at 2500 cells/4 uL/well in 1536-well white solid bottom plates using a Multidrop Combi. After the assay plates were incubated at 37 C/5% CO2 for 4 hrs, 23 nL of compounds at 15 concentrations (from 5-48 columns) or positive control (from 1 to 4 columns) were transferred to the assay plates using a Pintool station. One uL of PK11195, was added using a Flying Reagent Dispenser to generate a final concentration of 0.75 uM PK11195 inside each well. After a 24 hr incubation period at 37 C/5% CO2, four uL of ONE-Glo reagent was added into the assay plates using a Flying Reagent Dispenser. After a 30 min incubation period at room temperature, the luminescence intensity in the assay plates was measured using a ViewLux plate reader.
Potency is read from the fitted curve at half-maximal effect.

| Structure (SMILES) | Potency | activation |
| --- | --- | --- |
| CC1(O)CSC(C)(O)CS1 (stereo not given) | inactive | – |
| COC(=O)/C=C(/C)N | inactive | – |
| O=C(O)CN(CCN(CC(=O)O)CC(=O)O)CCN(CC(=O)O)CC(=O)O | – | -1.04% [at 19 µM] (inactive) |
| C[C@@H](N)C(=O)O | inactive | – |
| N#CSCC(=O)O | inactive | – |
| O=C(CCCl)NCc1ccccc1 | inactive | – |
| CC(C)OC(C)C | inactive | – |
| Cc1c[nH]c(=S)[nH]c1=O | inactive | – |
| CCC/C=C/CO | inactive | – |
| Cc1c(-c2ccccc2)oc2c(C(=O)OCCN3CCCCC3)cccc2c1=O | inactive | – |
| Nc1ccc2ccccc2c1S(=O)(=O)O | 22.1 µM (active) | – |
| CC(C)CC(=O)OCc1ccccc1 | inactive | – |
| Cc1ccc(C)c(N)c1 | inactive | – |
| CCN(CC)CCOc1ccc(Cc2ccccc2)cc1 | inactive | – |
| CC(C)(C)C1CCCCC1=O (stereo not given) | inactive | – |
| NC/C=C/C(=O)O | inactive | – |
| CCCCC1CCC(=O)O1 (stereo not given) | inactive | – |
| CCCCCCCCCC#N | inactive | – |
| COC(=O)c1ccc(OC)cc1 | inactive | – |
| CCCCCCCCc1ccc(S(=O)(=O)O)cc1 | inactive | – |

| Structure (SMILES) | Potency | activation |
| --- | --- | --- |
| CN1C(=O)CC(c2ccccc2)C1=O (stereo not given) | inactive | – |
| O=c1[nH]c(=O)n([C@H]2C[C@H](O)[C@@H](CO)O2)cc1C(F)(F)F | inactive | – |
| CN1CCN(c2c(F)cc3c(=O)c(C(=O)O)cn4c3c2SCC4)CC1 | inactive | – |
| CCOC(=O)C1CC(=O)C(=C(O)C2CC2)C(=O)C1 (stereo not given) | inactive | – |
| C=Cc1ccccc1 | inactive | – |
| O=Cc1ccc(F)c(Br)c1 | inactive | – |
| CCCCNC(=S)NCCCC | inactive | – |
| CC(C)O | inactive | – |
| COc1ccccc1OCC(O)COC(N)=O (stereo not given) | inactive | – |
| O=C(O)[C@@H]1CSCN1 | inactive | – |
| CCOc1ccc(OCC)c(Cl)c1 | inactive | – |
| CCCN(CCC)C(=O)C(CCC(=O)O)NC(=O)c1ccccc1 (stereo not given) | inactive | – |
| CCOc1ccc2nc(N)sc2c1 | 21.5 µM (active) | – |
| CNCCC(Oc1ccccc1OC)c1ccccc1 (stereo not given) | inactive | – |
| O=C(O)c1ccccc1Nc1cc(Cl)ccc1C(=O)O | – | -3.13% [at 19 µM] (inactive) |
| FC(F)(F)C(F)(F)C(F)(F)C(F)(F)C(F)(F)C(F)(F)C(F)(F)C(F)(F)Br | inactive | – |
| Cc1cc2c(s1)Nc1ccccc1N=C2N1CCN(C)CC1 | inactive | – |
| CC(=O)OC(C)OC(C)=O | inactive | – |
| Cc1ccccc1C(=O)Nc1ccc(C(=O)N2CCCC(O)c3cc(Cl)ccc32)c(C)c1 (stereo not given) | inactive | – |
| COC(C)CCO (stereo not given) | inactive | – |
